{"source": "PubChem BioAssay AID1347426", "about": "(Functional Genomics Laboratory (NCATS/FGL), 2020)", "note": "Screen size: about 31,000 sequences; about 1,400 (4.5%) were called active.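 The calls were made as follows: active = median seed-adjusted z-score above 1 or below -1; inactive = the rest.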 Only a selection was taken, and actives are over-represented in it overall."}
{"assay": "Novel Modifiers of Survival Motor Neuron (SMN) Protein: Gene Identification via Genome-wide siRNA Screen;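 also: luminescence tracks full-length SMN protein made from the SMN2 reporter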", "conditions": "HEK293T SMN2-luciferase reporter, siRNA knockdown, 72 h; actives lie on both sides", "in_short": "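Each of three siRNAs per gene is reverse-transfected (1 pmol) into reporter HEK293T cells whose luciferase output tracks SMN protein level. After 72 h culture, ONE-Glo luminescence is control-normalized, log10-transformed and MAD-standardized; Common Seed Analysis deprioritizes seed-driven hits.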"}
{"sequence": "CUUUUUACGUGAGCGUAUATT against NAP1L1", "median seed-adjusted z-score": "0.263 (inactive)"}
{"sequence": "GCUCCAGUCUCACUAAACATT against ZNF552", "median seed-adjusted z-score": "0.437 (inactive)"}
{"sequence": "UGGACACCGUCACCAUGAATT against GPR78", "median seed-adjusted z-score": "0.607 (inactive)"}
{"sequence": "UGACCAUCGUCUACAAGAATT against COPZ2", "median seed-adjusted z-score": "-1.23 (active)"}
{"sequence": "GGAUAGAGGUUUCCAGUUUTT against CNBP", "median seed-adjusted z-score": "-1.14 (active)"}
{"sequence": "CAGUCGAUGUCCAUGAAUATT against LRRN1", "median seed-adjusted z-score": "-0.407 (inactive)"}
{"sequence": "UAAACUCGUUAGUCAAUUATT against SLC7A9", "median seed-adjusted z-score": "0.194 (inactive)"}
{"sequence": "GCCUGAACCUCAUCCUUAUTT against ENPP1", "median seed-adjusted z-score": "-0.273 (inactive)"}
{"sequence": "CCAGGCAAAUAGUGAAGAATT against VAX1", "median seed-adjusted z-score": "0.937 (inactive)"}
{"sequence": "CAUCACCUGUAGAACCUGATT against PIAS2", "median seed-adjusted z-score": "-0.096 (inactive)"}
{"sequence": "GCAAGCGAGUCAACACCAATT against DRD2", "median seed-adjusted z-score": "-0.0273 (inactive)"}
{"sequence": "GCAGGAGCUGUAUUUGAUGTT against NUDT6", "median seed-adjusted z-score": "0.281 (inactive)"}
{"sequence": "GGCUUGAAGUAUGGAAAAATT against QRICH1", "median seed-adjusted z-score": "-1.04 (active)"}
{"sequence": "UGAGAUUUCGGAAUCAGAATT against TSPAN31", "median seed-adjusted z-score": "-1.13 (active)"}
{"sequence": "CAGCUUAAUUUUUACGCAATT against IPMK", "median seed-adjusted z-score": "-0.00138 (inactive)"}
{"sequence": "GGUGUCACCCUGUGAAUUUTT against MAP1S", "median seed-adjusted z-score": "0.0941 (inactive)"}
{"sequence": "CGAUUGCCCAUCAUCCUGATT against HAO2", "median seed-adjusted z-score": "0.039 (inactive)"}
{"sequence": "CGAUGUCAGCAUUUCCGUUTT against EPRS", "median seed-adjusted z-score": "-0.391 (inactive)"}
{"sequence": "CCGGGAAAUUGAUUAUGCATT against SIN3B", "median seed-adjusted z-score": "0.509 (inactive)"}
{"sequence": "GGCUAGCCCUAGUAUGGAATT against CCAR1", "median seed-adjusted z-score": "-1.18 (active)"}
{"sequence": "GGCUAACAAUUUGUCCAGUTT against SEC22B", "median seed-adjusted z-score": "-0.106 (inactive)"}
{"sequence": "UCGAGCAACUUAUUCCAUATT against MED30", "median seed-adjusted z-score": "-2.06 (active)"}
{"sequence": "AUACCUGAACAGUCCCUCATT against NOBOX", "median seed-adjusted z-score": "-0.426 (inactive)"}
{"sequence": "CGAUGUCAGUAGGAACCUUTT against PSMC1", "median seed-adjusted z-score": "-2.23 (active)"}
{"sequence": "CCGUGAACCCAGAACAGUATT against PIP4K2A", "median seed-adjusted z-score": "0.469 (inactive)"}
{"sequence": "GGACUAUAAAUCCAGCUUUTT against TOMM34", "median seed-adjusted z-score": "-0.503 (inactive)"}
{"sequence": "GACGACCAAUUAUAGUUUATT against ZRANB1", "median seed-adjusted z-score": "-0.347 (inactive)"}
{"sequence": "GAUUUUGUGCGAUCCAUAATT against CBARA1", "median seed-adjusted z-score": "-0.0426 (inactive)"}
{"sequence": "GGAUCUCACAGGUUCCGUUTT against LARS2", "median seed-adjusted z-score": "0.25 (inactive)"}
{"sequence": "GCAAUAGUCCCAAAAGCAATT against CD6", "median seed-adjusted z-score": "-0.33 (inactive)"}
{"sequence": "GAUGGAAACAUUGAAUAUATT against GTPBP2", "median seed-adjusted z-score": "-0.166 (inactive)"}
{"sequence": "GGCUCUUCAUGGACCUUCATT against GPR173", "median seed-adjusted z-score": "-0.147 (inactive)"}
{"sequence": "CAAGAUUCUUGACCUUGAATT against PDP2", "median seed-adjusted z-score": "-0.0726 (inactive)"}
{"sequence": "GAGUGAAGAUGAGUUGACATT against XRCC6", "median seed-adjusted z-score": "0 (inactive)"}
{"sequence": "GGACAUUCUAGAGAAAGAATT against SUPT5H", "median seed-adjusted z-score": "-4.02 (active)"}
{"sequence": "GGAACGAGGUGUCAGCUCUTT against RFXANK", "median seed-adjusted z-score": "-0.0665 (inactive)"}
{"sequence": "GGAUUAACAUAUGAUGACATT against ADAM18", "median seed-adjusted z-score": "-0.913 (inactive)"}
{"sequence": "CCCUUACCUUAAUCGACGATT against CRB1", "median seed-adjusted z-score": "0 (inactive)"}
{"sequence": "CUGUUUGACUUCAUCGAGATT against COPG", "median seed-adjusted z-score": "0.175 (inactive)"}
{"sequence": "GAUAAUGGAAGGUGAAUUUTT against PMS2L3", "median seed-adjusted z-score": "0.175 (inactive)"}
{"sequence": "AGCCCAAGGUGGAACAAUCTT against CREM", "median seed-adjusted z-score": "-2.37 (active)"}
{"sequence": "GCCUCAAUCUCUACUCGAATT against PCDHGA2", "median seed-adjusted z-score": "-0.8 (inactive)"}
{"sequence": "GCUCUCAUAUCAUUCCAUUTT against PPIL5", "median seed-adjusted z-score": "0 (inactive)"}
{"sequence": "CACCUCUAAUCAUCGAUGATT against UAP1", "median seed-adjusted z-score": "0.0411 (inactive)"}
{"sequence": "CAAAAGUGUAUAUAAACUUTT against NDUFS6", "median seed-adjusted z-score": "-0.0128 (inactive)"}
{"sequence": "GCAUCUGCGAUGUGAGGAATT against RYBP", "median seed-adjusted z-score": "0.831 (inactive)"}
{"sequence": "GGUGAAUACUUCCGGUACATT against SULT2B1", "median seed-adjusted z-score": "0 (inactive)"}
{"sequence": "CUGUCCAUAGUGUCAUUAATT against GALNT1", "median seed-adjusted z-score": "-0.164 (inactive)"}
{"sequence": "UGUUCAGUCUGGAAUUUCATT against MAP2K1", "median seed-adjusted z-score": "0.942 (inactive)"}
{"sequence": "AAACAUUAUUUACCAUUCATT against ZNF439", "median seed-adjusted z-score": "-0.26 (inactive)"}
{"sequence": "GGAACAUUUUUGACGGAUUTT against SCN8A", "median seed-adjusted z-score": "0 (inactive)"}
{"sequence": "CACCCUGCAGGUUCCCAUATT against HSD17B14", "median seed-adjusted z-score": "0.386 (inactive)"}
{"sequence": "GGAAUAUAAUAAGCGAAGATT against TAOK1", "median seed-adjusted z-score": "-0.0533 (inactive)"}
{"sequence": "GAGAUUACAUAAACGGAGATT against PARP11", "median seed-adjusted z-score": "0.192 (inactive)"}
{"sequence": "CAAUCACUGUGGAAUAUCATT against INPPL1", "median seed-adjusted z-score": "0.199 (inactive)"}
{"sequence": "GAGGUAAGAUGGAUGAAGATT against ACSM1", "median seed-adjusted z-score": "0.658 (inactive)"}
{"sequence": "GAACUCCAGAGAUCAAUAATT against IL7R", "median seed-adjusted z-score": "0 (inactive)"}
{"sequence": "CGAAUGCAUCAGAUCAACATT against UBA2", "median seed-adjusted z-score": "0.694 (inactive)"}
{"sequence": "GCAUCAUUGAAGGACUAGATT against HEY1", "median seed-adjusted z-score": "-0.023 (inactive)"}
{"sequence": "CAGAUGUGGUGAUGCGUGATT against DMBX1", "median seed-adjusted z-score": "-0.207 (inactive)"}
{"sequence": "ACCUGUUAAUGGCCUUUGUTT against SLC30A3", "median seed-adjusted z-score": "-1.26 (active)"}
{"sequence": "CCAGUGGAGUGGUAUCUAUTT against RBBP5", "median seed-adjusted z-score": "0.169 (inactive)"}
{"sequence": "CCCUCUUCCUUAUCCUGCATT against PITPNM1", "median seed-adjusted z-score": "-0.203 (inactive)"}
{"sequence": "GGAGUGCACGAGACAUUCATT against FAH", "median seed-adjusted z-score": "-0.0836 (inactive)"}
{"sequence": "CCAUUGACAAUUCAACUUATT against ST8SIA1", "median seed-adjusted z-score": "-0.25 (inactive)"}
{"sequence": "CCAUGCCCUAUGUUAAGAATT against RRM2B", "median seed-adjusted z-score": "-0.128 (inactive)"}
{"sequence": "CCAAGAUGAGUAUAAAACATT against HRC", "median seed-adjusted z-score": "1.06 (active)"}
{"sequence": "GGAUACCCAAUGCAAAUUATT against MMP16", "median seed-adjusted z-score": "0.144 (inactive)"}
{"sequence": "CGAUAUAAGCUCCGAGAGATT against POLR2E", "median seed-adjusted z-score": "-1.25 (active)"}
